{
  "source": "PubChem BioAssay (NCI)",
  "note": "This is part of a sample that, as a whole, favours compounds with a hit. Of some 83,000 tested, about 20% had one in any assay.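 A percent growth of 40 corresponds to 60% growth inhibition; 0 means no net growth; -100 means all cells died. Active threshold: below 10.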 Values without a mark were called inactive. Activity calls are given as the source filed them.",
  "data": [
    {"tested_on": "RXF 393 renal", "assay": "NCI-60 one-dose screen, 48 h (100 = growth as untreated, 0 = no growth, -100 = all killed)", "details": "10 µM", "values": [
      {"smiles": "CN(C)CCOc1nc2ccccc2c2c1-c1ccc(Cl)cc1C2=O", "growth": "-35.6% (active)"},
      {"smiles": "CCOC(=O)C(CSC(c1ccccc1)(c1ccccc1)c1ccccc1)NC(=O)C(CSC(c1ccccc1)(c1ccccc1)c1ccccc1)NC(c1ccccc1)(c1ccccc1)c1ccccc1", "note": "(centres undefined)", "growth": "97.4%"},
      {"smiles": "O=C1OCC2=C1C(c1cccc(Cl)c1)c1cc3c(cc1N2CCO)CCC3", "note": "(centres undefined)", "growth": "34.3%"},
      {"smiles": "O=C(Nc1ccc(Cl)cc1)N1NC(c2ccc(Cl)cc2)C=C1c1ccccc1", "note": "(centres undefined)", "growth": "102%"},
      {"smiles": "S=c1[nH]ccn1-c1c(Cl)cccc1Cl", "growth": "106%"},
      {"smiles": "O=S(=O)(NCCCNc1nccc(-c2c(-c3ccc(F)cc3)nc3sccn23)n1)c1ccc(F)cc1", "growth": "57.9%"},
      {"smiles": "COc1cc2cc3c(nc2cc1OC)CCN3Cc1ccc(NC(=O)c2ccc(Cl)c(C(F)(F)F)c2)cc1", "growth": "94.5%"},
      {"smiles": "CN(C)C(=S)N/N=C\\C=N/NC(=S)N(C)C", "growth": "55.4%"},
      {"smiles": "COc1cc(Cl)cc(-c2nn(-c3cccc(NC(=O)c4ccc(Cl)c(Cl)c4)c3)cc2-c2ccncc2)c1", "growth": "59.2%"},
      {"smiles": "CCCCCCCCCCCCCCCC(=O)OC1[C@@H](OC(=O)CCCCCCCCCCCCCCC)[C@@H](C(=O)N[C@@H](CCCCN)C(=O)OC)O[C@H]1n1cnc2c(=O)[nH]c(NC(=O)C(C)C)nc21", "note": "(some centres undefined)", "growth": "105%"},
      {"smiles": "CSc1nn(-c2ccccc2)c2ncnc(Oc3ccccc3)c12", "growth": "83.6%"},
      {"smiles": "COc1ccc(/C=C/C(=O)Nc2ccc(-c3nc4ccc(OC)cc4s3)cc2)cc1", "growth": "112%"},
      {"smiles": "O=C(/C=C/c1cc2ccccc2[nH]c1=O)c1ccc2c(c1)OCO2", "growth": "112%"},
      {"smiles": "COc1ccc(N2C(=O)C3c4[nH]c5ccc(OCc6ccccc6)cc5c4C4CCC(C(C)C)CC4C3C2=O)cc1", "note": "(centres undefined)", "growth": "102%"},
      {"smiles": "COc1ccccc1/C=C/C(=O)c1ccccc1", "growth": "92%"},
      {"smiles": "COc1ccc(C2=Nc3c(C)nn(-c4ccccc4)c3NC(c3ccc(Oc4ccnc5cc(Cl)ccc45)c(OC)c3)C2)cc1", "note": "(centres undefined)", "growth": "80.4%"},
      {"smiles": "NC(=O)SCC(=O)Nc1ccc(S(N)(=O)=O)cc1", "growth": "99%"},
      {"smiles": "c1ccc([I+]c2ccccc2)cc1", "growth": "60.4%"},
      {"smiles": "CCN1CCCC1CNC(=O)c1ncc(-c2ccc(C(F)(F)F)cc2)c(NC2CCCCCC2)n1", "note": "(centres undefined)", "growth": "74.1%"},
      {"smiles": "Cc1ccc(N=Nc2c(N)nc(N)[nH]c2=O)cc1C", "growth": "110%"},
      {"smiles": "COc1ccc(/C=C2/CN(C(=O)c3ccc(C)cc3)C/C(=C\\c3ccc(OC)cc3)C2=O)cc1", "growth": "92.3%"},
      {"smiles": "COc1cc(-c2cc(/C=C3\\C(=O)Nc4cc(Cl)ccc43)[nH]n2)cc(OC)c1OC", "growth": "75.3%"},
      {"smiles": "O=C(Nc1cccc(-n2cc(-c3ccncc3)c(-c3ccc(O)c(Cl)c3)n2)c1)c1ccc(N2CCOCC2)c(C(F)(F)F)c1", "growth": "-8.59% (active)"},
      {"smiles": "COc1ccccc1CNCCCN1C(=O)c2ccc3c4c(ccc(c24)C1=O)C(=O)N(CCCN)C3=O", "growth": "-56% (active)"},
      {"smiles": "N=c1c2c(-c3ccccc3)c(-c3ccccc3)n(Cc3ccccc3)c2ncn1CCCO", "growth": "12.7%"},
      {"smiles": "CCCC(F)C(=O)O", "note": "(centres undefined)", "growth": "117%"},
      {"smiles": "O=C(N/N=C\\c1cc(Cl)ccc1[N+](=O)[O-])c1ccco1", "growth": "115%"},
      {"smiles": "Oc1[nH]c2ccc(Cl)cc2c1/C=c1/ccc2c(c1)N=C(c1cc(F)cc(F)c1)N=2", "growth": "61.6%"},
      {"smiles": "CN(Cc1ccccc1)Cc1ccc([N+](=O)[O-])cc1I", "growth": "88.2%"},
      {"smiles": "O=C(CCCCC(=O)Nc1ccc2c(c1)/C(=C/c1ccc[nH]1)C(=O)N2)NO", "growth": "76.8%"},
      {"smiles": "O=C1/C(=C/c2ccc(Cl)cc2)SC(=Nc2ccc(Cl)cc2)N1Cc1nc2ccccc2[nH]1", "growth": "91.5%"},
      {"smiles": "O=C(C[P+](c1ccccc1)(c1ccccc1)c1ccccc1)C[P+](c1ccccc1)(c1ccccc1)c1ccccc1", "growth": "-70.2% (active)"},
      {"smiles": "N=C(N)c1ccc(-c2ccc(-c3ccccc3)o2)nc1", "growth": "106%"},
      {"smiles": "COc1cc(/C=C2\\CCCC3=C2N=C2SC=NN2C3c2cc(OC)c(OC)c(OC)c2)cc(OC)c1OC", "note": "(centres undefined)", "growth": "21.7%"}
    ]}
  ]
}
